Rows were chosen to be rich in hits. Some 2.1% of all compounds tested hit in one or more screens of this group.
Abeta yeast res: qHTS for compounds that reverse cellular toxicity of Amyloid beta (A-beta) peptide in yeast: Primary Screen; yeast expressing A-beta42, growth rescue, OD600, 48 h; response scale: 0% DMSO, 100% iron-clioquinol control; Potency, µM (highest dose often 46.1 µM), hits mostly activators; 0.063% of 410,000 active; AID 1347071, 2019; further: nearly all actives have a fitted effect of over 55% in size
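Growth rescue measured by 600 nm absorbance after 48 h yeast culture at 30 C with compound. Values normalized between DMSO and an equimolar ferric chloride plus clioquinol control.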
FUS suppressor: qHTS for Suppressors of FUS Proteinopathy: Primary screen using FUS-linked yeast assay. S. cerevisiae FUS-expressing, growth rescue, OD600, 24 h. Potency, µM (series often up to 76.6 µM), usual class: activators. 0.24% of 390,000 active. AID 1347120, 2019; further: nearly all actives have a fitted effect of over 55% in size
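Cultures pregrown in 2.5% raffinose medium are shifted to minimal medium containing 2% galactose to express toxic FUS. Compounds are tested at several concentrations. After 24hr at 30C, growth is quantified at 600 nm absorbance.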
TDP-43 yeast inh: qHTS of TDP-43 Inhibitors; Potency, µM (titrated, usually from 46.1 µM), most hits filed as activators; 1.8% of 410,000 active; TDP-43 expressing yeast growth rescue, BacTiter-Glo, 24 h; further: nearly all actives have a fitted effect of over 50% in size
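Galactose-induced TDP-43 yeast, OD600=0.02, compound pinned; 24 hr, 30 deg C; BacTiter-Glo luminescence for growth. Inhibitors of TDP-43 toxicity read as activators.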
aSyn yeast inh: qHTS of alpha-syn Inhibitors; AID 652106, 2013; Yeast expressing alpha-synuclein, growth rescue, BacTiter-Glo, 24 h; Potency, µM (highest dose often 46.1 µM), actives largely listed as activators; 0.14% of 370,000 active; further: nearly all actives have a fitted effect of over 65% in size
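Screening used galactose-induced yeast with toxic alpha-synuclein levels, exposed to compound for 24 hr at 30 deg C. Cell growth, read with BacTiter-Glo luminescence, gave the measured signal.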
Of the large screens only hits and unclear results are named; the others gave an inactive call. The call rests on the fitted dose curve; in most records, active means well fitted curve in the direction sought with a large enough effect; inconclusive means small, poorly fitted or top-dose-only effect, or another doubt; inactive means no such curve, though single readings can be large; an effect the other way counts as inactive or inconclusive.

Cc1sc2ncnc(N(C)Cc3cccs3)c2c1C	TDP-43 yeast inh 13µM
CSc1nn(Cc2cccc(F)c2)c(N(C(C)=O)C(C)=O)c1S(=O)(=O)c1ccccc1	TDP-43 yeast inh 35µM (no result: aSyn yeast inh)
CN1/C(=C\C(=O)c2cccnc2)C(C)(C)c2ccccc21	none
O=C(Nc1c(-c2ccc(F)cc2)nc2ncccn12)C1CC1	none (no result: Abeta yeast res, TDP-43 yeast inh, aSyn yeast inh)
COc1ccc2ccccc2c1/C=N/Nc1cccc(C(=O)O)c1	TDP-43 yeast inh 20µM
COc1ccc(-c2nc3ccc(NC(=O)COC(C)=O)cc3c(=O)n2Cc2ccccc2)cc1COc1ccc(NC(C)=O)cc1	none (no result: Abeta yeast res, FUS suppressor, TDP-43 yeast inh)
CCCCNC(=O)NCCCN1CCN(c2ccc(F)cc2)CC1	none (no result: Abeta yeast res, TDP-43 yeast inh, aSyn yeast inh)
O=C(NCCN1CCC(Cc2ccccc2)CC1)C1CCCN(S(=O)(=O)c2ccccc2[N+](=O)[O-])C1 (configuration not stated)	none (no result: Abeta yeast res, TDP-43 yeast inh, aSyn yeast inh)
COC(=O)C1=C(C(=O)OC)[C@]2([C@@H]3CC=CCN[C@@H](Cc4ccccc4)C(=O)N3Cc3ccccc3)C=C[C@H]1O2	none
Cc1ccc(-c2nnc(SCC(=O)Nc3ccc(OCc4ccccc4)cc3)n2-c2ccc(Cl)cc2)cc1	none (no result: Abeta yeast res, TDP-43 yeast inh, aSyn yeast inh)
CN(C)c1nc(F)c(F)c(S(=O)(=O)c2ccccc2)c1F	TDP-43 yeast inh 14µM
Cc1cccc(Nc2nc(-c3ccc(F)c(C)c3)cs2)n1	Abeta yeast res inconclusive, TDP-43 yeast inh 14µM
COc1ccc2c(c1)CC/C(=C\c1ccc(C)o1)C2=O	TDP-43 yeast inh 17.8µM
CC(=O)Nc1ccc(/C=C/c2ccncc2)cc1	none (no result: Abeta yeast res, FUS suppressor, TDP-43 yeast inh)
Brc1ccc(Nc2nc(-c3cccnc3)cs2)cc1	TDP-43 yeast inh 11µM
N/C(=N\OC(=O)c1ccccc1Cl)c1ccncc1	TDP-43 yeast inh 25.1µM
COc1cc(N(C)C)ccc1/C=C/c1ccnc2ccccc12	none (no result: Abeta yeast res, FUS suppressor, TDP-43 yeast inh)
CN=c1scc(-c2ccc(OC)cc2)n1/N=C(\C)c1cccnc1	TDP-43 yeast inh 14µM
COc1ccc(S(=O)(=O)c2cc3cc(C(C)(C)C)cc(O)c3oc2=O)cc1	FUS suppressor 40µM (no result: aSyn yeast inh)
O=C1NC[C@H](c2ccccc2)OC(=O)[C@H](Cc2ccc(F)cc2)CC/C=C/C[C@H]1CC(=O)N(CCO)Cc1ccccc1	FUS suppressor 32µM
CNc1ncc(C(=O)c2ccc(Cl)c(Cl)c2)s1	TDP-43 yeast inh inconclusive
CC(Sc1nnc(NC2CC2)s1)C(=O)Nc1ccc(N2CCOCC2)cc1 (configuration not stated)	TDP-43 yeast inh inconclusive
CCOc1ccc(Nc2oc(/C=C/c3cc(OC)c(OC)c(OC)c3)nc2C#N)cc1	none (no result: aSyn yeast inh)
CN1C(=O)c2cc(NC(=O)c3ccc(F)cc3)ccc2OC[C@H]2O[C@H](CC(=O)NC3CCC3)CC[C@H]21	none (no result: Abeta yeast res, TDP-43 yeast inh, aSyn yeast inh)
CN1CCN(c2ccc3c(c2)Oc2ccccc2CN(Cc2cn(Cc4cccc(C(F)(F)F)c4)nn2)S3(=O)=O)CC1	none (no result: Abeta yeast res, TDP-43 yeast inh, aSyn yeast inh)
O=C1c2ccccc2C2N1CCCN2C(=O)c1sc2ccccc2c1Cl (configuration not stated)	TDP-43 yeast inh 18µM
S=c1[nH]nc(-c2ccc(Cl)cc2)n1-c1ccc(Cl)cc1	Abeta yeast res 10µM
Cc1ccc(-c2nc3cnccn3c2Nc2ccccc2)o1	TDP-43 yeast inh 35µM, aSyn yeast inh 20µM
NC(=S)N/N=C\c1c2ccccc2cc2ccccc12	Abeta yeast res inconclusive, TDP-43 yeast inh 20µM, aSyn yeast inh inconclusive
COc1ccc(N2CCN(c3ncnc4scc(-c5ccc(C)cc5)c34)CC2)cc1	TDP-43 yeast inh inconclusive
COc1ccccc1CNc1nc2cc(-c3ccccc3C)sc2c(=O)n1C	TDP-43 yeast inh 20µM, aSyn yeast inh inconclusive
Cc1cc(NC(=O)COC(=O)c2ccccc2OCCOc2ccccc2)ccc1Br	none (no result: Abeta yeast res, FUS suppressor, TDP-43 yeast inh)
CCOC(=O)c1c(NC(=O)CSc2cn(CCNC(=O)c3ccccc3OC)c3ccccc23)sc2c1CCC2	none (no result: aSyn yeast inh)
COC(=O)c1ccccc1NC(=O)CCC(=O)N1CC(C)Oc2ccc(C)cc21 (configuration not stated)	TDP-43 yeast inh 18µM

Source: PubChem BioAssay
